# Bioassay records deposited in PubChem BioAssay by National Center for Advancing Translational Sciences (NCATS).
# Rows were chosen to be rich in hits. Some 4.4% of all compounds tested hit in one or more screens of this group.
# ALOX12 inhib: inhibitors of human 12-lipoxygenase (ALOX12); Potency, µM (series often up to 57.1 µM), most hits filed as inhibitors; P18054; purified 12-hLO, xylenol orange hydroperoxide absorbance; actives 0.12% (n = 150,000); AID 1452; note: nearly all actives have a fitted effect of over 55% in size
#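 Lipoxygenase turnover measured by absorbance at 573 and 405 nm after Fe-XO development. Human 12hLO 150 nM, arachidonate 40 uM, pH 7.0 Hepes buffer with detergent; 15 min compound preincubation, 30 min reaction.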
# p53ts 32C kill: p53ts cell cytotoxicity, permissive temperature; actives 0.93% (n = 130,000); AID 924; H1299-p53A138V at 32C, ATP luminescence viability, 24 h; Potency, µM (highest dose often 46.1 µM), usual class: cytotoxic; note: nearly all actives have a fitted effect of over 55% in size
#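 Cells: H1299 p53ts (A138V), 600/well, pre-incubated 16–30 h at 37C. Cpd up to 46 uM, 24 h, 32C. Readout: ATPlite luminescence, 20 min RT. Normalization: DMSO vs tamoxifen 100 uM. AC50 by Hill equation.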
# p53ts 39C tox: p53ts cell cytotoxicity, nonpermissive temperature. H1299-p53A138V viability at 39C, ATP luminescence, 24 h. Potency, µM (top dose mostly 46.1 µM), usual class: cytotoxic. actives 1.5% (n = 130,000). AID 902; note: nearly all actives have a fitted effect of over 55% in size
# HPGD block: HPGD (human) dehydrogenase inhibition. actives 4.3% (n = 150,000). purified HPGD, NADH fluorescence kinetic, PGE2 substrate. Potency, µM, most hits filed as inhibitors. P15428; active = well fitted inhibition curve with a large enough effect, not every such curve was filed as active; inconclusive = small, poorly fitted or top-dose-only effect, or another doubt; inactive = no such curve, though single readings can be large or run the other way
# Target sequence (P15428 whole entry, looked up): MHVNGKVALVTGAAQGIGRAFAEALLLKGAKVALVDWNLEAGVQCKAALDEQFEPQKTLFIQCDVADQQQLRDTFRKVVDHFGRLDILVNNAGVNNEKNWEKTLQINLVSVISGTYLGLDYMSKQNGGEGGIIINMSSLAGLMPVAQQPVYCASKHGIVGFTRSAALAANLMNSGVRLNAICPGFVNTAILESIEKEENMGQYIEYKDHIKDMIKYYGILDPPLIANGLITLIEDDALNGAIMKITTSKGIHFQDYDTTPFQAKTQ
#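 NADH formation kinetics: reaction with 30 uM PGE2 and 1 mM NAD+ (final), 20 nM enzyme, Tris-HCl pH 8 with Tween 20, after 15 min compound preincubation at room temperature. Fluorescence change, last versus first of five reads.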
# A number is an active result; - = inactive; ? = inconclusive; . = no result given; ! = a repeat was not active; [ ] = remark or other dose. Unless noted, calls come from the whole dose curve; as a rule, active = well fitted curve in the direction sought with a large enough effect; inconclusive = small, poorly fitted or top-dose-only effect, or another doubt; inactive = no such curve, though single readings can be large; an effect the other way counts as inactive or inconclusive.
SMILES,ALOX12 inhib,p53ts 32C kill,p53ts 39C tox,HPGD block
COc1ccc(OC)c(N(CC(=O)Nc2cccnc2)S(C)(=O)=O)c1,-,.,.,-
COc1ccccc1CNC(=O)C1CCN(S(=O)(=O)c2ccc3[nH]c(=O)ccc3c2)CC1,.,-,-,.
O=C1CC(C(=O)O)c2ccccc2N1 (stereo unspecified),-,.,.,.
CCC/C=C(\CCC)C(NS(=O)(=O)CC12CCC(CC1=O)C2(C)C)c1ccc(C(=O)OC)cc1 (stereo unspecified),-,-,-,22µM
O=c1cc(/N=C/c2coc3c(ccc4ccccc43)c2=O)[nH]c(=S)[nH]1,-,.,.,2.2µM
COc1ccc(-n2c(=O)c3ccccc3n(Cc3ccc(F)cc3Cl)c2=O)cc1OC,.,-,-,.
COc1ccccc1CNC(=O)c1ccc(CS(=O)(=O)c2ccccc2C)o1,.,-,-,.
O=c1c(CCc2ccccc2)nc2cnc(Oc3ccccc3)nc2n1C[C@H]1CCCO1,-,-,-,-
O=C1c2sc3nc4ccccc4n3c2C(=O)N1c1ccccc1Cl,-,-,-,14.1µM
NC1=NC(=O)/C(=C/c2cn(Cc3ccccc3)c3ccccc23)S1,-,.,.,28µM
COC(=O)[C@@]1(Cc2ccc(OC)cc2)[C@H]2c3cc(C(=O)N(C)C)n(Cc4ccc(OC)c(OC)c4)c3C[C@H]2CN1C(=O)c1ccccc1,-,-,-,-
CCc1cccc(CC)c1NC(=O)CSc1nc2ccc(N3C(=O)C4C5C=CC(C5)C4C3=O)cc2s1 (stereo unspecified),-,.,.,8.91µM
Cc1ccc(NC(=S)NCc2ccccc2)cc1[N+](=O)[O-],-,.,.,13µM
O=C(CSc1ccc2c(c1)OCCO2)NCc1ccco1,-,-,-,25µM
COc1ccccc1CNC(=O)c1cc2c(=O)oc3ccc(C)cc3c2s1,.,-,?,.
O=C(CSc1n[nH]c(-c2cccs2)n1)N1CCCc2ccccc21,-,.,.,6.31µM
CCCSc1ncnc2c1oc1ccccc12,-,-,-,20µM
COc1ncc2nc(-c3cn(C)c4ccccc34)c(=O)n(-c3ccccc3)c2n1,.,-,-,.
COc1ccccc1OCCCOc1c(Cl)cc(C)cc1Cl,-,.,.,14µM
Cc1cc(N2CCCCC2)ccc1[N+](=O)[O-],-,.,.,22µM
Cc1ccc(S(=O)(=O)c2nc(-c3cccc(Cl)c3)oc2NCc2ccccc2)cc1,.,-,-,.
COC(=O)COc1ccc(NC(=O)C2CCCO2)cc1 (stereo unspecified),-,-,-,16µM
Cc1ccc(-c2nnc3sc(C4COc5ccccc5O4)nn23)cc1 (stereo unspecified),-,-,-,-
CCOC(=O)COc1ccc(/C=C/[N+](=O)[O-])c(OCC(=O)OCC)c1,-,.,.,?
Cc1ccc2c(c1)C1C=CCC1C(C(=O)O)N2 (stereo unspecified),-,-,-,20µM
SMILES,ALOX12 inhib,p53ts 32C kill,p53ts 39C tox,HPGD block
Cn1c(-c2sc3cc(C(F)(F)F)cnc3c2-c2cccnc2)n[nH]c1=S,-,.,.,28µM
O=C(Nc1ccc2c(c1)nc1n2CCN(C2CCCCC2)C1)c1ccco1,.,-,-,.
Cc1cccc(/C(N)=N/OC(=O)c2ccc(Cl)cc2Cl)c1,-,.,.,16µM
CCCCCCCCCCCCC[N+](C)(C)Cc1ccccc1,-,15.8µM,12.6µM,-
CCOc1ccc(CCNC(=O)CN2C(=O)C(CC)Oc3ccccc32)cc1OCC (stereo unspecified),.,-,?,.
S=C(NCc1ccccc1)NCc1ccccc1,?,.,.,14µM
O=C(NC(NNc1ccc([N+](=O)[O-])cc1)(C(F)(F)F)C(F)(F)F)c1ccc(F)cc1,-,.,.,31.6µM
O=C(NCC1COc2ccccc2O1)c1ccccc1 (stereo unspecified),-,-,-,?
CCC(=O)Nc1ccc2c(c1)OCCO2,-,.,.,-
O=C(COC(=O)c1ccco1)Nc1ccc(Br)cc1,-,-,-,-
CCOC(=O)c1c(C)oc2ncnc(Nc3cc(Cl)ccc3OC)c12,.,-,-,.
CCOC(=O)c1cccc(NC(=O)C2CCN(c3nnc(C)c4c(C)n(-c5ccccc5)nc34)CC2)c1,.,-,-,.
O=[N+]([O-])c1cc(-c2n[nH]c(-c3ccccc3)n2)cc([N+](=O)[O-])c1,-,.,.,-
CCCCNC(=O)c1sc(=S)n(-c2ccccc2OC)c1N,-,.,.,32µM
O=C(NCCN1CCCCC1)c1ccc(Cn2c(SCc3cccc(F)c3)nc3cccnc32)cc1,.,-,?,.
Cc1[nH]c2ccccc2c1C(=O)CSC(=S)N1CCCCC1,-,.,.,25.1µM
CCOc1ccc(C(=O)Nc2onc3c2CCCC3)cc1,.,6.31µM,15.8µM,.
COc1ccc(C(=O)c2ccccc2)c(O)c1O,-,-,-,-
CCN(CC)CCOC(=O)c1ccc(NC(=O)CSc2cc(=O)n(CC)c3ccccc23)cc1,.,-,10µM,.
COc1cccc(CC(=O)Nc2ccc(-c3nc4ccccc4s3)cc2Cl)c1,.,-,-,.
Cc1cc(C(=O)CSc2nncs2)c(C)n1-c1c(C)n(C)n(-c2ccccc2)c1=O,-,-,-,-
CCc1nnc(NS(=O)(=O)c2ccc(NC(=S)NC(=O)c3ccc(Br)cc3)cc2)s1,?,.,.,14µM
Nn1c(Cc2cccc3ccccc23)nnc1SCc1c(Cl)cccc1Cl,-,.,.,7.94µM
O=C(c1ccc(CSc2nc3ccncc3[nH]2)cc1)N1CCCCC1,-,.,.,0.56µM
CCCN(C(=O)c1noc2c1COc1ccc(C)cc1-2)c1ccc(Cl)c(Cl)c1,.,-,?,.
SMILES,ALOX12 inhib,p53ts 32C kill,p53ts 39C tox,HPGD block
CCC(C)c1ccc(Nc2ncccc2C#N)cc1 (stereo unspecified),-,.,.,17.8µM
Cc1cccc(CNc2ccnc(-c3ccc(C(=O)N(C)C)cc3)n2)c1,-,-,-,8.9µM
Cn1c2c(c(=O)c3ccccc31)CCC(C)(C)O2,-,.,.,28µM
CCC(=O)Nc1ccc(NC(=O)c2ccccn2)cn1,-,?,?,-
Cc1c(C(=O)NCc2ccc(F)cc2)sc2nc(-c3ccc(F)cc3)cn12,.,-,-,.
CC(C)C1O/C(=N/C(=O)Nc2ccc(Cl)c(Cl)c2)NC1=O (stereo unspecified),-,-,-,20µM
COc1ccc(N=NC2=C(O)CC(C)(C)CC2=O)c(OC)c1,-,-,-,-
CN(C)c1ccnc2sc3c(NCC(O)CO)ncnc3c12 (stereo unspecified),-,.,.,-
O=C(C1CCN(S(=O)(=O)c2cccnc2)CC1)N1CCCCC1,-,.,.,20µM
C/C(=N\NC(=S)NCCc1ccccc1)c1ccc(C)cc1,14µM,-,-,-
CC(C)(C)C1CCc2c(sc(NC(=O)C3CC=CCC3C(=O)O)c2C#N)C1 (stereo unspecified),-,.,.,16µM
CCC(Sc1nnc2c3ccccc3n(CC)c2n1)C(=O)Nc1ccc(NC(C)=O)cc1 (stereo unspecified),.,-,-,.
O=C(O)COc1ccc2c(-c3ccccc3)cc(=O)oc2c1,-,-,-,18µM
Cc1c(C(=O)N2CCN(c3ccccc3)CC2)sc2ncnc(N3CCC(C)CC3)c12,-,.,.,-
COc1ccc(C(=O)c2ccccc2)c(O)c1,-,-,-,16µM!
